From PubChem BioAssay (NCI) come the findings set out here.

The panel holds about 83,000 compounds, 20% with a hit somewhere; the sample as a whole holds those more often.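 The test compound was applied at a single concentration to cells in 96-well plates for 48 hours, and percent growth was recorded.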 A number with no mark means an inactive call. Active and inactive are the calls of the source. How the source made its calls: active means growth percent below 10; inactive means the rest.

Experiment in all cases: NCI-60 one-dose screen, 48 h (100 = growth as untreated, 0 = no growth, -100 = all killed)
Common to all, as to conditions: 10 µM unless noted

Test [1] concerns NCI-H23 lung.
Test [2] relates to NCI-H226 lung.
The test system of test [3] is NCI-H322M lung.
Test [4] relates to HOP-62 NSCLC.
Test [5] concerns NCI-H460 lung.
In test [6] the test system is HOP-92 NSCLC.
For test [7], the system named is NCI-H522 lung.
Test [8] has as its system A549/ATCC NSCLC.
Test [9] deals with 786-0 renal.
For test [10], the system named is COLO 205 colon.

On to `COC(=O)c1ccc2nc(-c3cc4ccccc4n3C)n(CCCCOc3cc4c(cc3OC)C(=O)N3CCC[C@H]3C=N4)c2c1`, for which the growth was 7.22% (active) in test [1]; -31.8% (active) in [2]; -38.1% (active) in test [3]; 15.6% in [4]; -25.9% (active) in [5]; -28.5% (active) in test [6]. Further, the growth was -28.1% (active) in test [7], -11.8% (active) in [8], 8.78% (active) in [9] and -39.4% (active) in test [10].

As to `Cc1cc(NC(=O)COC(=O)c2sc3cc(F)ccc3c2Cl)no1`, the growth in test [1] is 108%; in test [2], 101%; in test [3], 112%; in test [4], 96.2%; in [5] it was 116%; in [6], 91.8%. Besides, the growth in [7] is 99.3%; in [8], 103%; in test [9], 101%; in [10], 104%.

In the case of `COc1ccc(NC(=O)CSc2nc3ccccc3c(=O)n2-c2ccccc2C(F)(F)F)c(OC)c1OC`, the growth in test [1] is 102%; in test [2] it was 102%; in test [3], 116%; in [4], 78%; in [5], 99.4%; in test [6] it was 77.3%. The growth in test [7] was 112%; in [8] it was 98.3%; in [9], 101%; in test [10], 102%.

Regarding `O=C1N=C(c2c(-c3[nH]c(=O)c4ccc(Br)cc4c3O)c(O)c3ccccc3c2O)C(=O)c2cc(Br)ccc21`, the growth in test [1] was -43% (active); in [2], -30.4% (active); in [3], -3.29% (active); in test [4], -52.9% (active); in [5], -80.9% (active); in test [6], -13.2% (active). Further, the growth in test [7] was -31.4% (active); in test [8], -32.2% (active); in test [9], -63.2% (active); in test [10], 73.1%.

For the compound `O=C(Nc1ccc(F)cc1)c1cc([N+](=O)[O-])ccc1O`, the growth was 50.1% in [1]; 88.3% in [2]; 64.3% in test [3]; 65.2% in test [4]; 64.2% in test [5]; 15.7% in [6]. In addition, the growth in test [7] is 15.3%; in [8] it was 68.1%; in test [9], 80.2%; in [10], 81.5%.

Consider `Cc1cc2c(C(C)C)c(O)c(O)c(C=NCCCCCCC(=O)O)c2c(O)c1-c1c(C)cc2c(C(C)C)c(O)c(O)c(C=NCCCCCCC(=O)O)c2c1O`, for which the growth in test [1] was 21.8%; in test [2] it was 74.7%; in [3] it was 38.9%; in test [4], 39.3%; in test [5] it was 13.1%; in test [6], 13.8%. Besides, the growth in test [7] is 9.55% (active); in test [8], 30.7%; in test [9], 38.2%; in [10] it was 14.6%.

With `CCN1C(=O)N[C@H]2[C@@H]3NC(=O)c4ccc(Cl)n4[C@@H]3C[C@]21O`, the growth in test [1] is 6.06% (active); in test [2], 5.43% (active); in test [3] it was 11.7%; in test [4], -4.56% (active); in test [5], 2.06% (active); in test [6] it was 3.95% (active). For the same compound, the growth is -26.9% (active) in test [7], 9.08% (active) in [8], -4.85% (active) in [9] and -29.5% (active) in [10].

For `O=C(Nc1cccc(C(F)(F)F)c1)Nc1ccc(OCc2nnc(-c3ccccc3)o2)c(F)c1`, the growth in test [1] is 35.7%; in [2], 56.3%; in test [3], 61.6%; in [4], 56.1%; in test [5], 6.12% (active); in test [6], -8.2% (active). Moreover, the growth in test [7] is 1.68% (active); in [8] it was 29.9%; in [9] it was 60.4%; in test [10] it was 32.6%.

As to `CC1=NN2C(=NC3=C(CCC/C3=C\c3ccc(Cl)cc3)C2c2ccc(Cl)cc2)S1` (stereo not given), the growth in test [1] is 97.8%; in test [2], 101%; in [3], 104%; in test [4] it was 115%; in test [5], 101%; in test [6], 77.9%. Besides, the growth is 83.3% in test [7], 87% in test [8], 97.2% in [9] and 109% in test [10].

For the compound `CCCCNc1nnc(-c2cc(-c3cc4ccccc4o3)nn2-c2ccccc2)o1`, the growth in test [1] was 96.7%; in test [2] it was 86.2%; in test [3] it was 87.4%; in [4] it was 110%; in test [5] it was 98.7%; in test [6] it was 46.4%. Further, the growth was 80% in test [7], 82% in [8], 93% in [9] and 105% in test [10].

As to `O=C(CCCn1c2c(sc3ccccc32)c(=O)n2nnc(-c3ccccc3)c12)NCCc1cnc[nH]1`, the growth in test [1] was 23.4%; in test [2], 98.5%; in test [3] it was -34.1% (active); in test [4], -7.01% (active); in test [5], -93.2% (active); in test [6], -75.7% (active). Further, the growth in test [7] is -95.8% (active); in [8], -75.3% (active); in [9], -85.2% (active); in test [10], -3.8% (active).

Consider `Clc1ccc([I+]c2ccc(Cl)cc2Cl)c(Cl)c1`, for which the growth is 18% in test [1]; 102% in [2]; 77.2% in test [3]; 36.5% in test [4]; 81% in [5]; 14.9% in test [6]. Also, the growth in test [7] is -91.1% (active); in [8], 76%; in test [9], 11.2%; in [10] it was -79.2% (active).

For the compound `Cc1cc(C(=O)O)c(N)c(C)n1`, the growth in test [1] is 100%; in test [2], 118%; in [3], 106%; in [4], 106%; in test [5], 108%; in [6], 93.2%. The growth in test [7] was 107%; in test [8] it was 108%; in test [9], 104%; in [10], 119%.

In the case of `CCN(CC)c1cc(/C=C/c2ccc(OC)c(OC)c2)nc2cc(F)c(F)cc12`, the growth in test [1] was -2.87% (active); in test [2], 24.6%; in test [3], 90.9%; in test [4], -78.8% (active); in [5], 84.9%; in test [6], -53.2% (active). Further, the growth in test [7] is 33.9%; in test [8], 64.8%; in test [9], -18.7% (active); in test [10], 105%.
